Screens as filed in PubChem.
Many of the other results were omitted from the sample, so hits are more common in it than they were.
EphB4 antag: EphB4-ephrin-B2 interaction antagonists, primary screen, biochemical, TNYL-RAW peptide probe, fluorescence polarization; Ephrin type-B receptor 4 (Homo sapiens), P54760; EphB4 LBD / TNYL-RAW-Alexa532 peptide; inhibition, % at 7 µM; hit rate 0.15% among 97,000; AID 720, 2007;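 active means inhibition above the screen-wide mean inhibition plus 3 SD, cut at about 15% in these data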;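 further: 0% = DMSO wells and 100% = excess unlabeled TNYL-RAW peptide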
D1 allo mod: D1 CRE-luciferase signal change, two-sided – cell-based, HEK293 D1, dopamine EC30, D1 allosteric modulator project, primary screen. D(1A) dopamine receptor (Homo sapiens), P21728. dopamine EC30 potentiation; actives deviate in either direction. B-score at 10 µM. hit rate 5.9% among 58,000;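 active means luminescence count or its row- and column-corrected plate score outside the 99.7% band of the plate's sample wells, on either side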
Target sequence (P21728 whole entry, looked up): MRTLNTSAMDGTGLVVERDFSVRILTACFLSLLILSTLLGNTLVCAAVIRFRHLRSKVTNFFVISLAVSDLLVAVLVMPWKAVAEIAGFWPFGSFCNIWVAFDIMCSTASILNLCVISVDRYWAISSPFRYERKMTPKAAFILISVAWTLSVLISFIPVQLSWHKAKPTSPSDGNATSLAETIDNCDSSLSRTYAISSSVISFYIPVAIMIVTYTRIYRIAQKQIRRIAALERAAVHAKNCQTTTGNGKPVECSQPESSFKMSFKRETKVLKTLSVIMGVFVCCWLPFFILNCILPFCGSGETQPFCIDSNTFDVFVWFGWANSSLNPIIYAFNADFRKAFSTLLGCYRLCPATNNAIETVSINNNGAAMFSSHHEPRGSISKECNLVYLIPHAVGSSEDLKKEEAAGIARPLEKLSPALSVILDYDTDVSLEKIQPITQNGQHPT
DAT uptake mod: changed hDAT dopamine uptake under cocaine IC80, either direction, primary screen, cocaine antagonist project, cell-based, LLC-PK1 hDAT, [14C]-dopamine uptake, MLSMR; hit rate 1.3% among 110,000; Sodium-dependent dopamine transporter (Homo sapiens), Q01959; LLC-PK1 hDAT cells, [14C]-dopamine uptake with cocaine IC80; actives deviate in either direction; AID 449768, 2010; B-score at 10 µM;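 active means Z score or B-score, a plate-position-corrected score, falls beyond the plate's 99.7% confidence bounds, in either direction; inactive means both scores lie inside the 99.7% bounds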;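 further: scored against the spread of the other compound wells on the same plate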
D1 mod confirm: D1 receptor positive allosteric modulators, retest, confirmation, cell-based, HEK293 D1, CRE-luciferase, duplicate | shares compounds with D1 allo mod | dopamine EC30 potentiation; stronger effect = higher value | luminescence at 10 µM | hit rate 88% among 2,200;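 active means luminescence in either of two replicates above the same-plate mean plus 3 SD of the low-dose dopamine control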
D1 no dopamine: D1 receptor agonism without dopamine, confirmation, mechanism study for D1 allosteric modulator project, cell-based, HEK293 D1, CRE-luciferase, secondary assay 1; shares compounds with D1 allo mod; luminescence, no dopamine; stronger effect = higher value; luminescence at 10 µM; hit rate 0.8% among 1,900; AID 646, 2007; in the data active means luminescence above about 3900
Isoprot counter: counter-screen for D1 modulators: isoproterenol response in HEK293 cells; calls only at 10 µM; HEK293 D1 CRE-luciferase, isoproterenol EC30 counter-screen; shares compounds with D1 allo mod; hit rate 63% among 2,200; AID 647;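 active means luminescence in either replicate above plate mean of wells with a partly effective reference agonist dose plus 3 SD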;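 further: isoproterenol raises cAMP through native beta-adrenoceptor Gs so signal bypasses D1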
The depositor's hits bear a star; i = inactive; x = no result shown; + = active, no number.

SMILES	EphB4 antag	D1 allo mod	DAT uptake mod	D1 mod confirm	D1 no dopamine	Isoprot counter
CCn1c(SCC(=O)NCc2ccccc2)nc2c(c1=O)SC(C)C2 (stereo unspecified)	3	x	1.8	x	x	x
Cc1cc(C)n(-c2nc3c(c(=O)[nH]c(=O)n3C)n2CCc2ccccc2)n1	7	3.8	-1.7	x	x	x
Cc1cc(C)c(C(=O)C2OC(=O)C(C)(C)C(=O)C2(C)C)c(C)c1 (stereo unspecified)	-1	x	0.47	x	x	x
O=C(CSc1nnc(COc2ccc(F)cc2)o1)N1c2ccccc2CCc2ccccc21	x	4*	-0.41	13460*	1676	i
CCc1noc2c1/C(=N\O)CC(c1ccccc1)C2 (stereo unspecified)	6	17*	-0.24	25792*	1744	+
O=C(NCc1ccccc1)c1ccc(-c2ccc(F)cc2)o1	-2	x	0.81	x	x	x
CN1C(=S)SC(C)(C)C1/[N+]([O-])=C/c1cccnc1 (stereo unspecified)	-1	7.5*	0.74	5660	1560	i
CCCc1[nH]nc2c1C(c1cccc(OC(=O)c3ccco3)c1)C(C#N)=C(N)O2 (stereo unspecified)	-6	2.6	-0.0056	x	x	x
CSc1ccc(CNc2ccc(C)cc2)cc1	2	x	0.053	x	x	x
Cc1ccc(NC(=O)c2nccnc2C(=O)O)cc1C	11	x	-0.73	x	x	x
Cc1nc(-c2ccc(Cl)cc2)sc1C1(C)CC(c2cccc(F)c2)=NO1 (stereo unspecified)	x	x	-0.37	x	x	x
O=C(CSc1nc2ccccc2c(=O)n1NC(=O)Cc1ccccc1)NCc1ccccc1Cl	-5	x	0.92	x	x	x
CCOC(=O)N1CCC(NC(=O)c2ccc3nc4ccccc4c(=O)n3c2)CC1	1	x	x	x	x	x
CCc1c(C)sc(NC(=O)Cn2nc(C(F)(F)F)c3c2CCCC3)c1C#N	-7	x	-0.095	x	x	x
OCC[C@@H]1C[C@H](O)[C@@H](O)[C@@]2(CCCCO2)O1	x	x	-0.035	x	x	x
CC1=C(C(=O)OC2CCCC2)C(c2ccc(C)o2)C2=C(CC(c3cccs3)CC2=O)N1 (stereo unspecified)	0	0.24	0.37	x	x	x
CC(=O)Nc1ccc(NC(=O)c2ccccc2N(C)S(C)(=O)=O)cc1	6	-0.083	0.21	x	x	x
N#Cc1c(-c2ccco2)cc(-c2cccnc2)nc1N	0	8.3*	0.15	14352*	1676	+
Cc1cccc(NC(=O)Nc2cccc(C#N)c2)n1	x	2.1	-0.22	x	x	x
NC1=NC2(CCC(c3ccccc3)CC2)n2c(nc3ccccc32)N1 (stereo unspecified)	0	-0.34	x	x	x	x
COc1ccc(-c2nc(C)ncc2-c2csc(C)n2)c(O)c1	4	x	-0.14	x	x	x
CCCCn1c(-c2cccs2)nc2nc3ccccc3nc21	1	x	0.64	x	x	x
CCC(Sc1nc2n[nH]c(C)c2c(=N)n1-c1cccc(Cl)c1)C(=O)NCCOC (stereo unspecified)	-9	5.1*	2*	11752*	1764	+
CC(C(=O)O)c1ccc(N2Cc3ccccc3C2=O)cc1 (stereo unspecified)	x	x	0.78	x	x	x
O=C(NCc1cccnc1)c1cccn2c(=O)c3sccc3nc12	-3	x	1.1	x	x	x
SMILES	EphB4 antag	D1 allo mod	DAT uptake mod	D1 mod confirm	D1 no dopamine	Isoprot counter
CCN1CCN(Cc2ccc(NC(=O)Nc3ccc(OC)cc3)cc2)CC1	x	-0.84	0.63	x	x	x
CCOC(=O)c1[nH]cnc1C(=O)Nc1cccc(N)n1	x	x	0.81	x	x	x
C=C(C)Cn1c(SCC#N)nc2ccccc2c1=O	8	16*	-2.9*	15044*	1640	+
CC(C)Cc1nc(N2CCCCC2)c(C#N)c2c1CCC2	10	0.2	-0.047	x	x	x
COc1cc2c(cc1OC)CN(C(=O)COc1ccc(C)c(C)c1)CC2	10	13*	0.45	21228*	1676	+
CCc1ccc(C2C(C#N)=C(N)SC(N)=C2C#N)s1	x	7.3*	0.14	8708*	1568	+
COC(=O)C1N[C@@H]([C@@H](NC(=O)COc2ccccc2)C(=O)Nc2ccc(OC)cc2)SC1(C)C (stereo partly specified)	x	x	0.83	x	x	x
Cc1cc(C(=O)NCCCN2CC(C)CC(C)C2)n(-c2ccccc2)n1 (stereo unspecified)	-1	x	-0.00078	x	x	x
COc1cccc(C2C(C(=O)c3cccs3)=C(O)C(=O)N2CCN(C)C)c1OC (stereo unspecified)	1	2.5*	-0.0023	5748	x	i
CCOc1ccc(S(=O)(=O)N(CC(=O)N/N=C/c2cccs2)c2ccc(C)cc2)cc1	3	x	-0.027	x	x	x
O=C(CSc1nc(-c2ccccc2)c(-c2ccccc2)[nH]1)N1CCN(S(=O)(=O)c2ccccc2)CC1	2	x	0.25	x	x	x
Cc1c(C(=O)NCc2ccc3c(c2)OCO3)oc2ccc(S(=O)(=O)N3CCCC3)cc12	x	x	0.58	x	x	x
O=C(CSc1nc(Nc2ccccc2)nc(N2CCOCC2)n1)Nc1ccc2c(c1)OCCO2	3	3.4*	0.12	8860*	x	+
Cc1nnc2n(C3CCCCC3)c(=O)c3c4c(sc3n12)COC(C)(C)C4	0	x	2.9	x	x	x
CC(=O)NCCNC(=O)CCNC(=O)c1ccc(Cl)cc1	0	x	-0.64	x	x	x
CCCn1c(=O)c2ccccc2n2c(SCCOc3ccccc3)nnc12	x	4.7*	0.78	10356*	x	i
CCCCOc1nc(N)nc(-c2ccccc2)n1	0	15*	-0.67	19712*	1784	+
COC(=O)Cc1c(C)nc2nc(NCc3cccc([N+](=O)[O-])c3)[nH]n2c1=O	2	x	-0.89	x	x	x
O=c1oc2ccccc2cc1-c1nc(-c2cccs2)cs1	-4	x	-0.89	x	x	x
Cc1cc(C)n(-c2nc(NCc3cccnc3)c3c4c(sc3n2)COC(C)(C)C4)n1	5	3*	1.2	14976*	1540	+
COc1ccc(C2CC(c3ccc(Cl)cc3Cl)n3nc(N)nc3N2)cc1 (stereo unspecified)	1	1.2	-0.48	x	x	x
C=CCn1c2ccccc2c2nnc(SCN3C(=O)c4ccccc4C3=O)nc21	0	9.9*	-0.015	16236*	1984	+
CCOC(=O)N1CCN(Cc2nc(N)nc(Nc3ccc(Oc4ccccc4)cc3)n2)CC1	-1	3.5*	0.27	12388*	1648	+
Cc1nnc(NC(=O)CSc2nnc3scc(-c4ccc(C)c(C)c4)n23)s1	-5	1	0.42	x	x	x
Cc1c(CCC#N)c(N2CCCCC2)n2c(nc3ccccc32)c1C#N	x	3	x	x	x	x
CCc1ccc(S(=O)(=O)Nc2ccc(O)c3c(=O)cc(-c4ccccc4Cl)oc23)cc1	x	x	0.074	x	x	x
CC1(C)CC(=O)C2=C(C1)OC(N)=C(C#N)C2c1cccc(OC(=O)c2ccco2)c1 (stereo unspecified)	-4	6.3*	-0.0094	5824*	1580	i
